The record followed here is PubChem BioAssay (Tox21).

Unmarked numbers belong to inactive results. Inconclusive results are not listed. The source made the active and inactive calls. Unless noted, calls come from the whole dose curve; as a rule, active = well fitted curve in the direction sought with a large enough effect in the repeat runs; inconclusive = weak or mixed curves; inactive = no such curve, though single readings can be large; an effect the other way counts as inactive or inconclusive.

For assay [1], the target named is Progesterone receptor (Homo sapiens) (UniProt P06401). The experiment in a line: qHTS assay to identify small molecule agonists of the progesterone receptor (PR) signaling pathway (AID 1346784; calls by dose curve; note: nearly all actives have a fitted effect of over 30% in size). In a few lines: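 Compounds were tested for PR agonism in HEK 293T cells bearing a beta-lactamase gene under UAS control. Treatment lasted 16 hr at 37C; signal came from fluorescence of a FRET substrate.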

Assay [2] shares this target. The assay is described as follows: qHTS assay to identify small molecule antagonists of the progesterone receptor (PR) signaling pathway (AID 1346795; active = well fitted inhibition curve with a large enough effect in the signal ratio in the repeat runs, not every such curve was filed as active; the % refers to the signal ratio). In a few lines: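 In HEK293T cells bearing the PR-UAS-bla reporter, compound effects on promegestone-driven (1 nM) beta-lactamase expression are assessed after 16 hr using a fluorescent FRET substrate incubated 2 hr at room temperature.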
For orientation: Quantitative high-throughput screening tests each substance at several concentrations.

Assay [3] can be described thus: qHTS assay to identify small molecule antagonists of the progesterone receptor (PR) signaling pathway - cell viability counter screen (AID 1346798). Note: series mostly up to about 92 µM; nearly all actives have a fitted effect of over 50% in size. In a few lines:
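Following a 4 hr attachment, PR-UAS-bla HEK293T cells in charcoal-stripped FBS medium were exposed to compounds with R5020 for 16 hr; CellTiter-Glo was added and luminescence read after 30 min at room temperature.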

The nature of assay [4]: qHTS assay to identify small molecule agonists of the progesterone receptor (PR) signaling pathway - cell viability counter screen (AID 1346799; calls by dose curve; note: nearly all actives have a fitted effect of over 45% in size; note: potency is the fitted concentration of half-maximal effect). In a few lines:
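Here, 3,000 PR-UAS-bla HEK293T cells per well were treated with compounds for 16 hr after a 6 hr preincubation at 37C and 5% CO2; cell viability is the CellTiter-Glo luminescence signal.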

The nature of assay [5]: qHTS assay to identify small molecule agonists of the TGF-beta/Smad signaling pathway - cell viability counter screen (AID 1346829). Note: top concentration of the series differs between compounds; nearly all actives have a fitted effect of over 45% in size. In a few lines: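 In parallel with the Smad reporter read, viability of HEK 293T cells stably carrying SBE-bla is quantified by ATP luminescence following 5 hr compound treatment.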
The target in assay [6] is Thyrotropin-releasing hormone receptor (Homo sapiens) (UniProt P34981). The assay is described as follows: qHTS assay to identify small molecule antagonists of the thyrotropin-releasing hormone receptor (TRHR) signaling pathway (AID 1346877; active = well fitted inhibition curve with a large enough effect in the repeat runs, not every such curve was filed as active; note: series mostly up to about 51 µM). In a few lines: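 Antagonism is measured as suppression of the calcium response to 1 nM TRH in TRHR-HEK293 cells that have been dye-loaded for 2 h at 37 °C after overnight plating. Each compound is tested at 15 concentrations in triplicate.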

For assay [7] the target is unchanged. The experiment in a line: qHTS assay to identify small molecule agonists of the thyrotropin-releasing hormone receptor (TRHR) signaling pathway (AID 1346891; calls by dose curve; note: series mostly up to about 58 µM). In a few lines: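 Screening of agonists relied on calcium signalling in HEK293 cells expressing human TRHR: dye loading 2 h at 37 °C preceded compound addition and a 3-min fluorescence time course.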
Assay [8] in a line: Human pregnane X receptor (PXR) small molecule agonists, qHTS cell viability counter screen (AID 1346977). Note: nearly all actives have a fitted effect of over 50% in size. In a few lines: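 Tox21 qHTS format; PXR-Luc HepG2, 2,000/well, charcoal-stripped FBS 5%. Cpd exposure 24hr. Read: CellTiter-Fluor fluorescence, multiplexed with luciferase.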
The nature of assay [9]: Caspase-3/7 induction in HepG2 cells by small molecules, qHTS assay (AID 1346978). Note: nearly all actives have a fitted effect of over 15% in size. In a few lines: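 Wild-type HepG2 cells (2,000/well) were settled 5 h at 37 C, 5% CO2, then exposed to compounds in DMSO for 17 h. Caspase-3/7 activity was read by luminescence 30 min after adding Caspase-Glo 3/7 reagent at room temperature.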
A short description of assay [10]: Caspase-3/7 induction in CHO-K1 cells by small molecules, qHTS cell viability counter screen (AID 1346979). Note: nearly all actives have a fitted effect of over 35% in size. In a few lines: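 CellTiter-Fluor viability check, qHTS format: wild-type CHO-K1, 16hr compound treatment, 1hr reagent incubation, fluorescence read.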
Assay [11] is described as follows: Caspase-3/7 induction in CHO-K1 cells by small molecules, qHTS assay (AID 1346980). Note: nearly all actives have a fitted effect of over 15% in size. In a few lines: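 Wild-type cells were seeded at 1,500 per well and settled 5 hr at 37 C, 5% CO2, then exposed to DMSO-dissolved compounds for 17 hr. Caspase-Glo 3/7 reagent was added, and luminescence was read after 30min at room temperature.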
Assay [12] has as its target Nuclear receptor subfamily 1 group I member 2 (Homo sapiens) (UniProt O75469). The experiment in a line: Human pregnane X receptor (PXR) small molecule agonists, qHTS assay (AID 1346982). Note: nearly all actives have a fitted effect of over 35% in size. In a few lines:
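Cells: HepG2 stably carrying PXR-Luc. Medium held 5% charcoal-stripped FBS. Compounds in DMSO added after 5 hr plating, incubated 24 hr, then luminescence quantified with ONE-Glo.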

In assay [13] the target is Cytochrome P450 2D6 (Homo sapiens) (UniProt P10635). The assay is described as follows: Cytochrome P450 Family 2 Subfamily D Member 6 (CYP2D6) small molecule antagonists: luciferase reporter qHTS assay (AID 1671196). For activity change, negative = inhibition: series mostly up to about 120 µM. Note: nearly all actives have a fitted effect of over 50% in size. Note: potency is the fitted concentration of half-maximal effect. In a few lines:
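Enzyme and proluciferin substrate were first combined with test chemical for 10 min at room temperature. Adding NADPH regeneration solution started a 1 h reaction, stopped with luciferin detection reagent and read by luminescence 20 min later.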
A general note: In a reporter assay the amount or activity of a reporter protein is the signal.

Assay [14] concerns the target Cytochrome P450 2C19 (Homo sapiens) (UniProt P33261). The experiment in a line: Cytochrome P450 Family 2 Subfamily C Member 19 (CYP2C19) small molecule antagonists: luciferase reporter qHTS assay (AID 1671197). For activity change, negative = inhibition: series mostly up to about 120 µM. Note: nearly all actives have a fitted effect of over 65% in size. Note: potency is the fitted concentration of half-maximal effect. In a few lines:
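Compounds were tested on CYP2C19 activity via proluciferin conversion to luciferin. The 37C, 1 h reaction followed NADPH addition; detection reagent stopped it.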

A short description of assay [15]: qHTS assay to identify small molecule agonists of the TGF-beta/Smad signaling pathway (AID 1346859; active = well fitted activation curve with a large enough effect in the signal ratio in the repeat runs, not every such curve was filed as active; the % refers to the signal ratio; note: series mostly up to about 77 µM). In a few lines: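 Each well held 4,000 SBE-bla HEK 293T cells incubated overnight before compound addition; 5 hr later the cleavable FRET substrate went on for 2 hr at room temperature, and fluorescence was read at two emissions.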
The nature of assay [16]: Caspase-3/7 induction in HepG2 cells by small molecules, qHTS cell viability counter screen (AID 1346981). Note: series mostly up to about 92 µM; nearly all actives have a fitted effect of over 30% in size. In a few lines: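 Cell viability is measured as a cytotoxicity counter screen alongside the Caspase-Glo 3/7 readout in identical wells. Wild-type HepG2 cells are treated with test compounds for 16 hr at 37 C before CellTiter-Fluor addition and a 1-hr incubation.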

Assay [17] deals with Nuclear receptor subfamily 1 group I member 2 (Rattus norvegicus) (UniProt Q9R1A7). The experiment in a line: Rat pregnane X receptor (rPXR) activation by small molecules, qHTS assay (AID 1346983). Note: nearly all actives have a fitted effect of over 20% in size. Conditions: rPXR luciferase reporter cells, One-Glo luminescence, 24 h; stronger effect = higher value. In a few lines: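 Cell-based rPXR luciferase reporter assay, 2,000 cells per well, rested 5hr at 37 C before compound addition in DMSO, then 24 hr at 37 C. One-Glo reagent was added and luminescence read after 30 min at room temperature.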

Assay [18] concerns the target Nuclear receptor subfamily 1 group I member 2 (Homo sapiens) (UniProt O75469). The assay is described as follows: CYP3A4 induction through human pregnane X receptor (PXR) by small molecules, qHTS assay (AID 1346984). Note: nearly all actives have a fitted effect of over 40% in size. In a few lines:
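Quantitative HTS in DPX-2 cells, i.e. HepG2 transfected with PXR response element and CYP3A4-promoter luciferase. Compounds in DMSO incubated 24hr at 37C; then P450-Glo CYP3A4 substrate, 3uM final, 3hr; One-Glo luminescence.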

The target is the same in assay [19]. The experiment in a line: Human pregnane X receptor (PXR) activation by small molecules, qHTS assay (AID 1346985). Note: nearly all actives have a fitted effect of over 40% in size. In a few lines: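 DPX-2 cells (HepG2 co-transfected with a PXR response element and a CYP3A4-promoter luciferase construct) were seeded at 2,000 per well, rested 5 hr at 37C, then exposed to DMSO-dissolved compounds for 24 hr. Activation was read as luciferase luminescence.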

Assay [20] can be described thus: qHTS assay to identify small molecule antagonists of the TGF-beta/Smad signaling pathway - cell viability counter screen (AID 1346824). Note: nearly all actives have a fitted effect of over 50% in size. In a few lines:
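SBE-bla HEK 293T cells were plated overnight at 37 C, then given compounds in DMSO plus TGF-beta1 (added as 0.25 ng/mL solution) for 5 hr. After the bla read, CellTiter-Glo was added to the same wells and luminescence read after 30 min at room temperature.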
% is set by controls: 0 for no effect and ±100 for the full control effect.

Sequence of Cytochrome P450 2D6 (Homo sapiens) (P10635 whole entry, looked up): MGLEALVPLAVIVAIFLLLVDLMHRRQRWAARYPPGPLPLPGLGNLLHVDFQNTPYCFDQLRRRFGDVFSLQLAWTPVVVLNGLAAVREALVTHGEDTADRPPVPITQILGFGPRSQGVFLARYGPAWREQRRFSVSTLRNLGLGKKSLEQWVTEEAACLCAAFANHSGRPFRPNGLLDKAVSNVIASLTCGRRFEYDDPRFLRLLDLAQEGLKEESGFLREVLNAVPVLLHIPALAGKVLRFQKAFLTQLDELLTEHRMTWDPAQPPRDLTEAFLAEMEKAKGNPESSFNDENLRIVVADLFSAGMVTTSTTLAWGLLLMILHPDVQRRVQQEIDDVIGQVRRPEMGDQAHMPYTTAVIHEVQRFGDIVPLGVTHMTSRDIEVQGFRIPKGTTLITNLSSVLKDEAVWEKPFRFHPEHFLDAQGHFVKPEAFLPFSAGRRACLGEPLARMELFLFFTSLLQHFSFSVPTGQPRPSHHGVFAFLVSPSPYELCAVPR
Sequence of Thyrotropin-releasing hormone receptor (Homo sapiens) (P34981 whole entry, looked up): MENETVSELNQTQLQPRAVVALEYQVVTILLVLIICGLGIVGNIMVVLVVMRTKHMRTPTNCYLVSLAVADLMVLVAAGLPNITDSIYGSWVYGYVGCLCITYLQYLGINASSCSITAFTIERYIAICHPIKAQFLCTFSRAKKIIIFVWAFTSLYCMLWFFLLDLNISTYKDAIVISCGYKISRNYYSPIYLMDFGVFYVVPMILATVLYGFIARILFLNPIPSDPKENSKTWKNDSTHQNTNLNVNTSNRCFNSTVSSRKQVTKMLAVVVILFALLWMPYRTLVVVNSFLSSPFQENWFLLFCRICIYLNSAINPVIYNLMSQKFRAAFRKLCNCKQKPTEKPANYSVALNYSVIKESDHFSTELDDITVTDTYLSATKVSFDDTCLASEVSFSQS
Sequence of Cytochrome P450 2C19 (Homo sapiens) (P33261 whole entry, looked up): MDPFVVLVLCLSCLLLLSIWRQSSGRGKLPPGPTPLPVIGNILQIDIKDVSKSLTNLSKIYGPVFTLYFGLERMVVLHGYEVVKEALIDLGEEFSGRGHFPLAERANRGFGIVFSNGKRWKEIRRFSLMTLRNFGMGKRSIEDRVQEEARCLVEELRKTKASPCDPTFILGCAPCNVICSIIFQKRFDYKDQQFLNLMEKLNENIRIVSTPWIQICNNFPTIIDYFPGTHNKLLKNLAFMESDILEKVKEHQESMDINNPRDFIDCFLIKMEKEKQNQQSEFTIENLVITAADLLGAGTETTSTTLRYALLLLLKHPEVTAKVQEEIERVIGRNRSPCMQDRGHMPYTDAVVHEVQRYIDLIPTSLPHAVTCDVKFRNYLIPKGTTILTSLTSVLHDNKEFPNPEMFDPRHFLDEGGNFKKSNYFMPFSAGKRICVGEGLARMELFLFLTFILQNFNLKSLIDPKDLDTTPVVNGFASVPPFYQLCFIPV
Sequence of Nuclear receptor subfamily 1 group I member 2 (Homo sapiens) (O75469 whole entry, looked up): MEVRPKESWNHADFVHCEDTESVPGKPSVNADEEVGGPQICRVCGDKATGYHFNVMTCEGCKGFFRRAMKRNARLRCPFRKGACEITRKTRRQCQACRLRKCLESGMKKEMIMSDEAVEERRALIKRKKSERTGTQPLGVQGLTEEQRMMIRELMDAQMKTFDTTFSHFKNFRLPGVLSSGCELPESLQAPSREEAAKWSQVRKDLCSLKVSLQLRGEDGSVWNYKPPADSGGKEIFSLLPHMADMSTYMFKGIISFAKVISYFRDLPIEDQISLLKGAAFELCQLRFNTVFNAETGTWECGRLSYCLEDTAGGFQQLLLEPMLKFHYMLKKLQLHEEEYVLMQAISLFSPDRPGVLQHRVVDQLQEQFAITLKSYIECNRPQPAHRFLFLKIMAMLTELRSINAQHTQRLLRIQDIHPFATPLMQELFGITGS
Sequence of Progesterone receptor (Homo sapiens) (P06401 whole entry, looked up): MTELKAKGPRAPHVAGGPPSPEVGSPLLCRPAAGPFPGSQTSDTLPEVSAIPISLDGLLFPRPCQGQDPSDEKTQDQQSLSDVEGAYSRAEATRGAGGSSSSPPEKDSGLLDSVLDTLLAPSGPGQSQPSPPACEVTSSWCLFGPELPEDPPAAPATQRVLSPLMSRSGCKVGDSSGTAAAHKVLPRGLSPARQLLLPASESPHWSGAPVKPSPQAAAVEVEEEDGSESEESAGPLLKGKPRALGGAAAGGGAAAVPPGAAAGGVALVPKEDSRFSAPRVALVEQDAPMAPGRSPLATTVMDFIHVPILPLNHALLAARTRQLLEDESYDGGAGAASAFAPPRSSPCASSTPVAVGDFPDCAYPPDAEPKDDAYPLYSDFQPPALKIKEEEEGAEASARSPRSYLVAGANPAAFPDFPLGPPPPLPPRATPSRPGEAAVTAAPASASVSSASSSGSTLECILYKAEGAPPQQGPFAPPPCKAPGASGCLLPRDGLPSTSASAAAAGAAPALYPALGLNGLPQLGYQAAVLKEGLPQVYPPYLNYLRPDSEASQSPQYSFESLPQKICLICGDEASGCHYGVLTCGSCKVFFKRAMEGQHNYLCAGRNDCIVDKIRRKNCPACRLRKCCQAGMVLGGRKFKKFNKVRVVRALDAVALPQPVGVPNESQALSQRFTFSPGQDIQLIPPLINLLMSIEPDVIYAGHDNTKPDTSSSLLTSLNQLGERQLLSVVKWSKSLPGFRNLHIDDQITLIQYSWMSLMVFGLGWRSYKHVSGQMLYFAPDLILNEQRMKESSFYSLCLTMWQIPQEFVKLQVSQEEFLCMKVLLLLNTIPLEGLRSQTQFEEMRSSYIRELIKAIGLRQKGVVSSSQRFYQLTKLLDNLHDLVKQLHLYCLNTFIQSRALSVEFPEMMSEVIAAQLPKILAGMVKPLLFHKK
Sequence of Nuclear receptor subfamily 1 group I member 2 (Rattus norvegicus) (Q9R1A7 whole entry, looked up): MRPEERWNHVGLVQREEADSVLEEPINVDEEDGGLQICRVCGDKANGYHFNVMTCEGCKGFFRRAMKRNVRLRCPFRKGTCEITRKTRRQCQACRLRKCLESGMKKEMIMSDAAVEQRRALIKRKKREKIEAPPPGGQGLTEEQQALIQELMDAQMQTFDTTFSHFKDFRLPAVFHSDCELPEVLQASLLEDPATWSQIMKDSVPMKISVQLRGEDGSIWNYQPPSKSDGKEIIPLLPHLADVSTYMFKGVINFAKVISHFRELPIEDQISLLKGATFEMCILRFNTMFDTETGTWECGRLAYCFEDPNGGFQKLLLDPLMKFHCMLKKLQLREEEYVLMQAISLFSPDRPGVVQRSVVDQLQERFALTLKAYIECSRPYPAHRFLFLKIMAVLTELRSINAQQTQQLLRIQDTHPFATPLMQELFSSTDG

As for `OCCN(CCO)c1cccc(Cl)c1`, the Potency result in [1], in [2], in assay [3], in [4], in assay [8] and in assay [9] was “inactive” throughout. Also, the Potency entry in assay [10], in [12] and in assay [13] was “inactive” in each case. Also, the molecule was called inactive in assay [5], in [6], in assay [7] and in assay [11]. Also, the Potency in assay [14] is 31.7 µM (active).

As for `COc1cc(C(=S)N2CCOCC2)cc(OC)c1OC`, the Potency result in assay [1], in assay [2], in assay [3], in [4], in assay [8] and in assay [10] was “inactive” each time. For the same molecule, the Potency entry in assay [16], in assay [12], in assay [18] and in assay [19] was “inactive” throughout. In addition, the molecule was classed as inactive in assay [5], in assay [15], in assay [6], in [7] and in assay [11]. Moreover, in assay [17], the max activation is -2.22%. The Potency in [14] is 21.9 µM (active).

As for `CC(C)CCCC(C)(C)O`, the Potency result in assay [1], in [2], in assay [3], in assay [4], in [8] and in [9] was “inactive” in each case. The Potency entry in assay [10], in assay [16], in assay [12], in [13] and in assay [14] was “inactive” in each case. The call in [20], in assay [5] and in assay [11] was inactive.

On to `C=Cc1ccccn1`, for which the Potency entry in [1], in assay [2], in assay [3], in assay [4], in assay [8] and in assay [9] was “inactive” throughout. Besides, the Potency result in [10] and in assay [16] was “inactive” in each case. For the same molecule, the molecule was called inactive in [5], in [15], in [7] and in assay [11].

For the molecule `On1nnc2ccccc21`, the Potency entry in assay [1], in assay [2], in assay [8], in assay [10], in assay [16] and in [12] was “inactive” in each case. Further, in [14], the Potency entry is “inactive”. Besides, the Potency in [4] was 1.37 µM (active); in [13], 35.6 µM (active). The molecule was called inactive in [5], in [15] and in [11].

Take `CN(CCOc1ccc(NS(C)(=O)=O)cc1)CCc1ccc(NS(C)(=O)=O)cc1`: the Potency entry in [1], in assay [2], in assay [3], in assay [4], in assay [8] and in assay [9] was “inactive” each time. Also, the Potency result in [10], in [16], in assay [12], in [18] and in assay [14] was “inactive” in each case. For the same molecule, the outcome in assay [5] and in assay [11] was inactive. The max activation in assay [17] is -6.17%.

Turning to `CC(N)C(=O)OC(C)(C)Cc1ccc(Cl)cc1` (stereo not drawn), the Potency result in assay [1], in assay [2], in assay [8], in assay [9], in [10] and in [16] was “inactive” each time. Further, the Potency result in [12] is “inactive”. The call in assay [20], in assay [5] and in assay [11] was inactive. Moreover, the figures for the Potency in [13] and in [14] were 7.76 µM (active) and 1.55 µM (active), respectively.

For `CC(C)C[C@H](NC(=O)CNC(=O)[C@H](Cc1ccc(O)cc1)NC(=O)[C@H](CO)NC(=O)[C@H](Cc1c[nH]c2ccccc12)NC(=O)[C@H](Cc1cnc[nH]1)NC(=O)[C@@H]1CCC(=O)N1)C(=O)N[C@@H](CCCN=C(N)N)C(=O)N1CCC[C@H]1C(=O)NCC(N)=O` (stereo in doubt), the Potency result in assay [1], in assay [2], in assay [3], in [8], in assay [9] and in assay [10] was “inactive” in each case. Besides, the Potency entry in assay [16], in [12], in assay [13] and in assay [14] was “inactive” throughout. In addition, the molecule was classed as inactive in assay [20], in assay [5], in assay [15], in assay [6], in assay [7] and in assay [11].

As to `COC(=O)C1CC(=O)C(C(=O)OC)CC1=O` (stereo not drawn), the activation in [1] was 15.8% [at 8.39 µM]; in assay [15], 5.28% [at 6.97 µM]; in [7], 0.0574% [at 5.23 µM]. Besides, the activity change, negative = inhibition in [2] was 5.34% [at 8.39 µM]; in assay [13] it was -3.24% [at 10.5 µM]. The activity change, negative = cytotoxicity was 15.1% [at 8.39 µM] in assay [3], -0.722% [at 6.97 µM] in assay [5], 1.52% [at 8.39 µM] in [8] and 9.03% [at 8.39 µM] in assay [16]. In addition, the activity, negative = inhibition in assay [6] was 1.02% [at 4.65 µM]. Besides, in assay [9], the caspase activation was 0.89% [at 8.39 µM]. Moreover, the caspase-3/7 activation in assay [11] was 0.641% [at 8.39 µM].
